PubChem BioAssay (Tox21)
Results filed as inconclusive are left out. Active and inactive are the calls of the source. Unless noted, calls come from the whole dose curve; as a rule, active = well fitted curve in the direction sought with a large enough effect in the repeat runs; inconclusive = weak or mixed curves; inactive = no such curve, though single readings can be large; an effect the other way counts as inactive or inconclusive.

What was measured:
[1] = molecular target: Thyrotropin receptor (Homo sapiens) (UniProt P16473); test: qHTS assay to identify small molecule antagonists of the thyroid stimulating hormone receptor (TSHR) signaling pathway (AID 1259385; calls by dose curve; note: nearly all actives have a fitted effect of over 20% in size)
How it was run: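 TSHR-HEK293 cells (800/well) plated 18 h, then compounds with Ro20-1724 and TSH at 1.5 ng/mL final, 30 min at room temperature. cAMP quantified by HTRF (cAMP-d2/anti-cAMP-cryptate, 1 h); 15 concentrations in triplicate.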

[2] = qHTS assay to identify small molecule agonists of the estrogen receptor alpha (ER-alpha) signaling pathway in the presence of an antagonist - cell viability counter screen (AID 1259386);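 note: series mostly up to about 92 µM; cells exposed to compounds for 22 h at 37 °C before the viability read; nearly all actives have a fitted effect of over 30% in size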
How it was run: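 VM7Luc4E2, stripped-serum pre-culture 5 d; 24hr plating; +ICI-182,780 10.0nM final; cpds 15 conc, 22hr, 37C/5% CO2; CellTiter-Fluor added at 21hr, fluorescence 1hr later.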

[3] = molecular target: Progesterone receptor (Homo sapiens) (UniProt P06401); test: qHTS assay to identify small molecule agonists of the progesterone receptor (PR) signaling pathway (AID 1346784; calls by dose curve; note: nearly all actives have a fitted effect of over 30% in size)
How it was run: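 Using charcoal-stripped serum (2%) to limit endogenous steroids, PR-UAS-bla HEK 293T cells received compounds for 16 hr at 37C after 6 hr plating; beta-lactamase FRET fluorescence was recorded following 2 hr substrate loading at room temperature.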

[4] = molecular target: Progesterone receptor (Homo sapiens) (UniProt P06401); test: qHTS assay to identify small molecule antagonists of the progesterone receptor (PR) signaling pathway (AID 1346795; active = well fitted inhibition curve with a large enough effect in the signal ratio in the repeat runs, not every such curve was filed as active; the % refers to the signal ratio)
How it was run: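 Inhibition of R5020-induced (1 nM final) beta-lactamase reporter signal in PR-UAS-bla HEK293T cells was scored by FRET fluorescence after overnight (16 hr) compound treatment.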

[5] = qHTS assay to identify small molecule antagonists of the progesterone receptor (PR) signaling pathway - cell viability counter screen (AID 1346798); note: series mostly up to about 92 µM; nearly all actives have a fitted effect of over 50% in size
How it was run: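 ATP content as viability readout: CellTiter-Glo luminescence, 30 min room temperature, in PR-UAS-bla HEK293T cells after 16 hr compound/R5020 treatment at 37C and 5% CO2.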

[6] = qHTS assay to identify small molecule agonists of the progesterone receptor (PR) signaling pathway - cell viability counter screen (AID 1346799; calls by dose curve; note: nearly all actives have a fitted effect of over 45% in size)
How it was run: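 Cytotoxicity in PR-bla HEK293T cells: 16 h compound, 37C; CellTiter-Glo added post-FRET read; luminescence after 30 min RT.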

[7] = qHTS assay to identify small molecule antagonists of the TGF-beta/Smad signaling pathway - cell viability counter screen (AID 1346824); note: nearly all actives have a fitted effect of over 50% in size
How it was run: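 SBE-bla HEK 293T cells, incubated overnight, then compound plus 0.25 ng/mL TGF-beta1 (stock added) for 5 hr at 37 C. Viability was read in the same wells by CellTiter-Glo luminescence after 30 min at room temperature.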

[8] = qHTS assay to identify small molecule agonists of the TGF-beta/Smad signaling pathway - cell viability counter screen (AID 1346829); note: top concentration of the series differs between compounds; nearly all actives have a fitted effect of over 45% in size
How it was run: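 Cytotoxicity counter screen: CellTiter-Glo luminescence (30 min, room temperature) measured in the SBE-bla HEK 293T reporter wells after 5 hr compound treatment at 37 C and the 2 hr substrate step.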

[9] = qHTS assay to identify small molecule agonists of the TGF-beta/Smad signaling pathway (AID 1346859; active = well fitted activation curve with a large enough effect in the signal ratio in the repeat runs, not every such curve was filed as active; the % refers to the signal ratio; note: series mostly up to about 77 µM)
How it was run: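 Stable Smad binding element-beta-lactamase HEK 293T cells; 5 hr compound exposure at 37 C under 5% CO2; 2 hr room-temperature substrate step; fluorescence excited at 405 nm, collected at 460 nm and 530 nm.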

[10] = molecular target: Thyrotropin-releasing hormone receptor (Homo sapiens) (UniProt P34981); test: qHTS assay to identify small molecule antagonists of the thyrotropin-releasing hormone receptor (TRHR) signaling pathway (AID 1346877; active = well fitted inhibition curve with a large enough effect in the repeat runs, not every such curve was filed as active; note: series mostly up to about 51 µM)
How it was run: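 Intracellular calcium fluorescence, read kinetically every second over 3 min, reports TRH-evoked signalling in HEK293 cells carrying TRHR. Test compounds were added 5 min ahead of a 1 nM TRH challenge.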

[11] = molecular target: Thyrotropin-releasing hormone receptor (Homo sapiens) (UniProt P34981); test: qHTS assay to identify small molecule agonists of the thyrotropin-releasing hormone receptor (TRHR) signaling pathway (AID 1346891; calls by dose curve;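 note: HEK293 cells expressing TRHR with calcium dye readout; series mostly up to about 58 µM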)
How it was run: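 In 1536-format, 1500 TRHR-Hek293 cells per well grew 18 h, took up calcium dye for 2 h at 37 °C, received compound, and were read kinetically; 15-point titrations, triplicates.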

[12] = Human pregnane X receptor (PXR) small molecule agonists, qHTS cell viability counter screen (AID 1346977); note: nearly all actives have a fitted effect of over 50% in size
How it was run: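 Readout is CellTiter-Fluor fluorescence from PXR-Luc HepG2 cells. Plated cells rested 5hr, then were treated with compounds for 24hr at 37C and 5% CO2, with reagent present during the last hour.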

[13] = Caspase-3/7 induction in HepG2 cells by small molecules, qHTS assay (AID 1346978); note: nearly all actives have a fitted effect of over 15% in size
How it was run: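 Wild-type HepG2 cells, 2,000/well, settled 5 hr at 37 C and 5% CO2, then compound-treated for 17 hr; caspase-3/7 activity read by luminescent Caspase-Glo 3/7 after 30 min at room temperature.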

[14] = Caspase-3/7 induction in CHO-K1 cells by small molecules, qHTS cell viability counter screen (AID 1346979); note: nearly all actives have a fitted effect of over 35% in size
How it was run: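 To flag cytotoxic compounds, treated CHO-K1 wild-type cells were given CellTiter-Fluor at 16hr and read fluorescently after 1hr at 37C; the caspase-3/7 luminescence was measured in these same wells.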

[15] = Caspase-3/7 induction in HepG2 cells by small molecules, qHTS cell viability counter screen (AID 1346981); note: series mostly up to about 92 µM; nearly all actives have a fitted effect of over 30% in size
How it was run: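 HepG2, WT, 2,000 cells/well; 5 hr pre-incubation 37 C/5% CO2; compound pin-transferred from DMSO; 16 hr exposure; CellTiter-Fluor, 1 hr; fluorescence read.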

[16] = molecular target: Nuclear receptor subfamily 1 group I member 2 (Rattus norvegicus) (UniProt Q9R1A7); test: Rat pregnane X receptor (rPXR) activation by small molecules, qHTS assay (AID 1346983); conditions: rPXR luciferase reporter cells, One-Glo luminescence, 24 h; stronger effect = higher value; note: nearly all actives have a fitted effect of over 20% in size
How it was run: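 Cell-based rPXR activation assay: rPXR cells, 2,000 per well, rested 5hr at 37 C, then exposed to compounds in DMSO for 24 hr at 37 C. Luciferase activity read by One-Glo luminescence after 30 min at room temperature.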

[17] = Caspase-3/7 induction in CHO-K1 cells by small molecules, qHTS assay (AID 1346980); note: nearly all actives have a fitted effect of over 15% in size
How it was run: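 Wild-type CHO-K1 cells exposed to compounds for 17hr at 37 C, 5% CO2. Caspase-3/7 activity then measured by Caspase-Glo 3/7 luminescence after 30min at room temperature.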

[18] = molecular target: Nuclear receptor subfamily 1 group I member 2 (Homo sapiens) (UniProt O75469); test: Human pregnane X receptor (PXR) small molecule agonists, qHTS assay (AID 1346982); note: nearly all actives have a fitted effect of over 35% in size
How it was run: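 Luciferase signal from ONE-Glo (30 min, room temperature) measured activation of hPXR-driven CYP3A4 reporter expression in PXR-Luc HepG2 cells treated with compounds for 24 hr at 37 C.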

[19] = molecular target: Nuclear receptor subfamily 1 group I member 2 (Homo sapiens) (UniProt O75469); test: CYP3A4 induction through human pregnane X receptor (PXR) by small molecules, qHTS assay (AID 1346984); note: nearly all actives have a fitted effect of over 40% in size
How it was run: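 Luminescence readout: luciferase signal after One-Glo (30 min, room temperature), following 3 h at 37C with 3uM final Luciferin-IPA P450 substrate. Cells were DPX-2 (HepG2, PXR/CYP3A4-luc co-transfected) dosed for 24 h.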

[20] = molecular target: Nuclear receptor subfamily 1 group I member 2 (Homo sapiens) (UniProt O75469); test: Human pregnane X receptor (PXR) activation by small molecules, qHTS assay (AID 1346985); note: nearly all actives have a fitted effect of over 40% in size
How it was run: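 DPX-2 cells (HepG2 co-transfected with a PXR response element and a CYP3A4-promoter luciferase construct) were seeded at 2,000 per well, rested 5 hr at 37C, then exposed to DMSO-dissolved compounds for 24 hr. Activation was read as luciferase luminescence.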
% is set by controls: 0 for no effect and ±100 for the full control effect.

Sequence of Thyrotropin-releasing hormone receptor (Homo sapiens) (P34981 whole entry, looked up): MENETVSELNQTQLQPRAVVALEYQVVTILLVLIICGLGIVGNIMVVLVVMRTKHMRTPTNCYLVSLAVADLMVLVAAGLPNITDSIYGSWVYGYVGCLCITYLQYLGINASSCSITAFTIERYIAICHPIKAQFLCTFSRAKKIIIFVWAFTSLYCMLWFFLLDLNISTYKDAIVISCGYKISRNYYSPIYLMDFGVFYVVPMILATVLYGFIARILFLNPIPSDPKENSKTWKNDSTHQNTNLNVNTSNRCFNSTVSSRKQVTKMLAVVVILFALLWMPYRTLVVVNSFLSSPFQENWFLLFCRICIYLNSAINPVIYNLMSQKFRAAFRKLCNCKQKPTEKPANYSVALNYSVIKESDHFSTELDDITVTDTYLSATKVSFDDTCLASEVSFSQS
Sequence of Nuclear receptor subfamily 1 group I member 2 (Homo sapiens) (O75469 whole entry, looked up): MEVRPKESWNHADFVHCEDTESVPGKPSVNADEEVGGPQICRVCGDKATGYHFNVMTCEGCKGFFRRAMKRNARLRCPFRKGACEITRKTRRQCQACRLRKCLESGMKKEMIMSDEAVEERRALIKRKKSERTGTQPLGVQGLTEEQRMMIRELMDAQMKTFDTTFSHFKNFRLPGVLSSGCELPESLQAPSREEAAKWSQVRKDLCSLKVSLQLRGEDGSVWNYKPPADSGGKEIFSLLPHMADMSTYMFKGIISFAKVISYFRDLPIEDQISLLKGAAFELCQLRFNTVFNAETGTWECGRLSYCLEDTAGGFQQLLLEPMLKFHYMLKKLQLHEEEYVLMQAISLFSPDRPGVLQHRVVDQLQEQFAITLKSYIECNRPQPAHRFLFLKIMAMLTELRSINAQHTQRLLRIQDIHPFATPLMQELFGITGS
Sequence of Progesterone receptor (Homo sapiens) (P06401 whole entry, looked up): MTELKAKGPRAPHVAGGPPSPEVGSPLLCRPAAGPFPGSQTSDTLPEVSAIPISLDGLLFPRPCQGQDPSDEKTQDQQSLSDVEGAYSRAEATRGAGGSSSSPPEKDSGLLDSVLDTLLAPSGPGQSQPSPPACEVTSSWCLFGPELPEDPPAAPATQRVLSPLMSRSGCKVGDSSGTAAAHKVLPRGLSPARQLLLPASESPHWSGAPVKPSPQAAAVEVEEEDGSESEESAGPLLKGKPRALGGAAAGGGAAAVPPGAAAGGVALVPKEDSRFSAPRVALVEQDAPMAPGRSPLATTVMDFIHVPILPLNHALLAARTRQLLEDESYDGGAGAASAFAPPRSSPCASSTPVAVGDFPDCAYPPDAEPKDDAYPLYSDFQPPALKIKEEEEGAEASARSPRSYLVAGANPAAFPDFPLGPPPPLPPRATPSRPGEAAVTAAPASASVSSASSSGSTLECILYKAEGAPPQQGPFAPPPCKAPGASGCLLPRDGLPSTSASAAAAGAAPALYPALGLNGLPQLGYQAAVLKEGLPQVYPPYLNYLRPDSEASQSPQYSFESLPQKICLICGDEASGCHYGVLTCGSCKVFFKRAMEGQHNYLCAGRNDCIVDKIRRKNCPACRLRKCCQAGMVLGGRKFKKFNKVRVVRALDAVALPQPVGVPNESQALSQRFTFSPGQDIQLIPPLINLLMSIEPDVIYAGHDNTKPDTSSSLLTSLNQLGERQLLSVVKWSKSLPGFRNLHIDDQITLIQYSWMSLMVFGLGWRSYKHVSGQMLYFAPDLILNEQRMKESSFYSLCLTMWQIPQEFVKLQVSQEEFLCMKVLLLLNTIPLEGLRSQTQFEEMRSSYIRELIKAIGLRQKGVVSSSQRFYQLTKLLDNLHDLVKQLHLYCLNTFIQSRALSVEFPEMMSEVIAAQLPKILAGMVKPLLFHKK
Sequence of Thyrotropin receptor (Homo sapiens) (P16473 whole entry, looked up): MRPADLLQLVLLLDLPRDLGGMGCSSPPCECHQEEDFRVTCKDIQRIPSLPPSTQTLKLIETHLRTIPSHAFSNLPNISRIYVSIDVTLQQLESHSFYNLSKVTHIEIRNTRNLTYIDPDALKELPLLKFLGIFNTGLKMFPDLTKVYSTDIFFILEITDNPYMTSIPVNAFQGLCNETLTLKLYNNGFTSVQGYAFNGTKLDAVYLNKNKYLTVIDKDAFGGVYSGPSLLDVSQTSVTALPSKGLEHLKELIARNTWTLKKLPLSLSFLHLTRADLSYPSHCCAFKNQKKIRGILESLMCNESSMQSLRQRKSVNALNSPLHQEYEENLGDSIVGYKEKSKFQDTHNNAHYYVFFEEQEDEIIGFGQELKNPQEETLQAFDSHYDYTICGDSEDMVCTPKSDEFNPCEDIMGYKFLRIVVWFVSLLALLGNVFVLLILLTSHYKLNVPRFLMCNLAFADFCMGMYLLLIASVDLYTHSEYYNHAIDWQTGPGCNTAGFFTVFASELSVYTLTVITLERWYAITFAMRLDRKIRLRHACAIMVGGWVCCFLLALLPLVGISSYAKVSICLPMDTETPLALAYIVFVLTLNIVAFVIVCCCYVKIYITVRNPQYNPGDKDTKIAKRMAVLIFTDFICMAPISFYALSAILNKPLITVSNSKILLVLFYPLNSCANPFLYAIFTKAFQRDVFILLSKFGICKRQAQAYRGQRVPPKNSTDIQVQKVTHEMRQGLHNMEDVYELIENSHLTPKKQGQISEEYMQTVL
Sequence of Nuclear receptor subfamily 1 group I member 2 (Rattus norvegicus) (Q9R1A7 whole entry, looked up): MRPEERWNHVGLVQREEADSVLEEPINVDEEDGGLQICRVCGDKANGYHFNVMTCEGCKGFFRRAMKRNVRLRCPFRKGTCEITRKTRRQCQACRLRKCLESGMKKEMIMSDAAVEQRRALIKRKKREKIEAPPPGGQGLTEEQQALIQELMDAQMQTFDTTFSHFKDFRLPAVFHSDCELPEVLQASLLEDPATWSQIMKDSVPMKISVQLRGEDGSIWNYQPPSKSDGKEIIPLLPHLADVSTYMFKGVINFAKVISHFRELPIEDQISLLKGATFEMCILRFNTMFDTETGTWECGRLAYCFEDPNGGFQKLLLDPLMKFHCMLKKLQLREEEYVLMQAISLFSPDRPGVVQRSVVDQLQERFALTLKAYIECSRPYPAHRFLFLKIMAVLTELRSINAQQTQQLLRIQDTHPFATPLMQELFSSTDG

C=CCN1CC[C@]23CCCC[C@H]2[C@H]1Cc1ccc(O)cc13
inactive: outcome [1] | Potency [2] | Potency [3] | Potency [4] | Potency [5] | Potency [6] | outcome [7] | Potency [8] | outcome [9] | Potency [10] | outcome [11] | Potency [12] | outcome [13] | Potency [14] | Potency [15] | max activation [16] -1.31%

CCOP(=S)(OCC)SCCl
inactive: outcome [1] | Potency [2] | Potency [3] | Potency [4] | Potency [5] | Potency [6] | outcome [7] | Potency [8] | outcome [9] | Potency [10] | outcome [11] | Potency [12] | outcome [13] | outcome [17] | Potency [15]

Clc1cc2c(cc1Cl)Oc1cc(Cl)c(Cl)cc1O2
inactive: activity change, negative = inhibition [1] -3.4% [at 0.349 µM] | activity change, negative = cytotoxicity [2] 0.532% [at 0.349 µM] | activation [3] 2.35% [at 0.349 µM] | activity change, negative = inhibition [4] 5.7% [at 0.348 µM] | activity change, negative = cytotoxicity [5] -11.1% [at 0.348 µM] | activity change, negative = cytotoxicity [6] 4.69% [at 0.349 µM] | viability change, negative = cytotoxic [7] -2.55% [at 0.29 µM] | activity change, negative = cytotoxicity [8] 9.06% [at 0.29 µM] | activation [9] 2% [at 0.29 µM] | activity, negative = inhibition [10] 2.75% [at 0.194 µM] | activation [11] -0.214% [at 0.218 µM] | activity change, negative = cytotoxicity [12] -5.16% [at 0.349 µM] | caspase activation [13] 2.22% [at 0.349 µM] | activity change, negative = cytotoxicity [14] 8.13% [at 0.349 µM] | caspase-3/7 activation [17] 0.0442% [at 0.349 µM] | activity change, negative = cytotoxicity [15] -3.38% [at 0.349 µM] | activation [18] -4.83% [at 0.349 µM]

CNC(=O)NC(O)C(Cl)(Cl)Cl (centres undefined)
inactive: outcome [1] | Potency [2] | Potency [3] | Potency [4] | Potency [5] | Potency [6] | outcome [7] | Potency [8] | outcome [9] | Potency [10] | outcome [11] | Potency [12] | outcome [13] | Potency [14] | outcome [17] | Potency [15] | max activation [16] -4.06% | Potency [19] | Potency [20]

C[C@H](N)C(=O)c1ccccc1
inactive: outcome [1] | Potency [2] | Potency [3] | Potency [4] | Potency [5] | Potency [6] | outcome [7] | Potency [8] | outcome [9] | Potency [10] | outcome [11] | Potency [12] | outcome [13] | Potency [14] | outcome [17] | Potency [15] | Potency [18]

C1CN2CCC1CC2
inactive: outcome [1] | Potency [2] | Potency [3] | Potency [4] | Potency [5] | Potency [6] | outcome [7] | Potency [8] | outcome [9] | Potency [10] | outcome [11] | Potency [12] | outcome [13] | Potency [14] | outcome [17] | Potency [15]

CCCCOC(C)=O
inactive: outcome [1] | Potency [2] | Potency [3] | Potency [4] | Potency [5] | Potency [6] | outcome [7] | Potency [8] | outcome [9] | Potency [10] | outcome [11] | Potency [12] | outcome [13] | Potency [14] | outcome [17] | Potency [15] | Potency [18]

CCC(C)C(C)(COC(N)=O)COC(N)=O (centres undefined)
inactive: outcome [1] | Potency [2] | Potency [3] | Potency [4] | Potency [5] | Potency [6] | outcome [7] | Potency [8] | outcome [9] | Potency [10] | outcome [11] | Potency [12] | outcome [13] | Potency [14] | outcome [17] | Potency [15] | Potency [18]
